Screening data from PubChem BioAssay.
An excerpt weighted towards active compounds, which were near 1.1% of everything screened.
p53 reactivator: restores transcriptional activity of mutant p53; H1299 p53-A138V BP100-luciferase reporter, luminescence, 24 h; Potency, µM (titrated, usually from 92.2 µM), inactives show top-dose activity change, positive = activation, actives largely listed as activators; 320,000 tested, 0.063% active; also: potency is read from the fitted curve at half-maximal effect; % of control where 0% means no effect; nearly all actives have a fitted effect of over 45% in size
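H1299 (p53-null), stable ts p53-A138V + BP100-Luc; 1000 cells/well, Opti-MEM/10% FBS; cpd 4 pt, 1:5; 24 h, 37 deg C, 5% CO2; detection reagent 10 min RT; luminescence.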
gsp ag: gsp mutant agonism | gsp mutant cells, cAMP HTRF, 30 min | Potency, µM (titrated, usually from 76.9 µM), inactives show at the highest dose activation (cAMP increase), usual class: activators | 340,000 tested, 0.13% active | AID 624287; active = well fitted activation curve with a large enough effect; inconclusive = small, poorly fitted or top-dose-only effect, or another doubt; inactive = no such curve, though single readings can be large or run the other way; cell line not stated here;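 also: phosphodiesterase inhibitor Ro 20-1724 added with compounds to block cAMP breakdown; potency is read from the fitted curve at half-maximal effect; nearly all actives have a fitted effect of over 60% in size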
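Cells stably selected in G418 were plated at 2000/well, grown 16-24 hr, then given compounds in DMSO with the PDE inhibitor […] (300 uM solution added) for 30 min at 37C; cAMP was read by HTRF.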
gsp antagonist: antagonists of gsp mutant (McCune-Albright syndrome); gsp-mutant cells, cAMP HTRF, 30 min; Potency, µM (titrated, usually from 76.9 µM), inactives show top-dose activity change, negative = inhibition, hits mostly inhibitors; 340,000 tested, 0.4% active; AID 624288; calls by dose curve; cell line not stated here;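 also: intracellular cAMP measured with PDE inhibitor Ro 20-1724 present during compound exposure; potency is read from the fitted curve at half-maximal effect; % is scaled to controls: 0 for no effect and ±100 for the full control effect; nearly all actives have a fitted effect of over 65% in size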
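HTRF cAMP read-out (cAMP-d2 plus anti-cAMP antibody-K in lysis buffer, 30 min RT). Before lysis, cells are exposed to compounds with […] for 30 min at 37C in DPBS containing Ca/Mg, BSA and Tween 20.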
Tb PFK inh-1: blocks T. brucei phosphofructokinase; T. brucei PFK, ADP-Glo luminescence; Potency, µM (series often up to 57.5 µM), for inactives: at the top dose activity, negative = inhibition, usual class: inhibitors; AID 485367; O15648; 330,000 tested, 0.17% active;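 also: potency is read from the fitted curve at half-maximal effect; 0% = uninhibited 1x PFK enzyme wells and -100% = no-enzyme wells; nearly all actives have a fitted effect of over 60% in size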
Target sequence (O15648 whole entry, looked up): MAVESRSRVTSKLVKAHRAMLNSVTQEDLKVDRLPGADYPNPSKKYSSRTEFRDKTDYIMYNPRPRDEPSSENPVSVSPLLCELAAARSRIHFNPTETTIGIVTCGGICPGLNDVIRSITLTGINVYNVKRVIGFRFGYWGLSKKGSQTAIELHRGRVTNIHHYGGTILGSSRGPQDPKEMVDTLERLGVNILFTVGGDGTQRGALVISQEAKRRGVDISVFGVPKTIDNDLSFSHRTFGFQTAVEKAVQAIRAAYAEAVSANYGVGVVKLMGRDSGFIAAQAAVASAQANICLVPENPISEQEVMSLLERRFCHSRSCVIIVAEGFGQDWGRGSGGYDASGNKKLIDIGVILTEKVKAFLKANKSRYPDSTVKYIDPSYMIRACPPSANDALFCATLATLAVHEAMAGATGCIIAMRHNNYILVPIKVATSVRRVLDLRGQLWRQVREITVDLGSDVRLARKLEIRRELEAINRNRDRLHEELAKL
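PFK 1.25 nM, F6P 0.5 mM, ATP 0.1 mM, 0.1 M TEA pH 8.0, 5 mM MgCl2, 0.01% Tween20, 0.1% BSA; 45 min RT. ADP-Glo readout. qHTS titration up to 57 uM; curves fitted, compounds curve-classed.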
RXFP1 antagonist: blocks the human relaxin receptor RXFP1; Q9HBX9; HEK293-RXFP1, relaxin-stimulated cAMP HTRF, 30 min; stronger effect = lower value; activity change, negative = inhibition, % at 57.5 µM; 350,000 tested, 0.59% active;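 active = activity change of -60% or lower, but not beyond a set lower limit; inconclusive = change between -60% and -40%, or beyond the set limit; inactive = change above -40%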; also: % is scaled to controls: 0 for no effect and ±100 for the full control effect
RXFP1 agonist: RXFP1 (human) receptor agonism. HEK293T-RXFP1 cAMP TR-FRET, 30 min; response scale: percent of porcine relaxin response, buffer zero. 370,000 tested, 0.3% active. Potency, µM (highest dose often 57.5 µM), for the others: at the highest dose activation, most hits filed as activators. AID 2676; also: potency is read from the fitted curve at half-maximal effect; % is scaled to controls: 0 for no effect and ±100 for the full control effect; nearly all actives have a fitted effect of over 60% in size
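Agonist response is measured as cAMP accumulation in an RXFP1-transfected HEK293T line under PDE4 inhibition. Values are scaled between buffer-only and 29 nM porcine relaxin, and EC50s come from standard Hill equation fits.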
Tb PFK KinaseGlo: Tb phosphofructokinase inhibition, orthogonal luminescence. AID 504636. shares compounds with Tb PFK inh-1. Tb PFK enzyme, ATP depletion, Kinase-Glo Plus luminescence. Potency, µM (titrated, usually from 57.5 µM), for inactives: at the highest dose inhibition. 1,100 tested, 47% active; calls by dose curve; also: potency is read from the fitted curve at half-maximal effect; nearly all actives have a fitted effect of over 60% in size
Tb PFK inh-2: T. brucei PFK enzyme inhibition, hit validation; shares compounds with Tb PFK inh-1; purified T. brucei PFK, ADP-Glo luminescence, 45 min; Potency, µM (doses to about 57.5 µM), for the others: top-dose activity change, negative = inhibition, hits mostly inhibitors; 1,100 tested, 41% active; AID 504637;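 also: potency is read from the fitted curve at half-maximal effect; plate controls were full PFK enzyme control for no effect and no enzyme control for full effect; nearly all actives have a fitted effect of over 60% in size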
Active calls of the source: *; ? = inconclusive; . = no result given; [ ] = dose if it differs, or a comment. Unless noted, calls follow the shape of the dose curve; as a rule, active = well fitted curve in the direction sought with a large enough effect; inconclusive = small, poorly fitted or top-dose-only effect, or another doubt; inactive = no such curve, though single readings can be large; an effect the other way counts as inactive or inconclusive.

SMILES	p53 reactivator	gsp ag	gsp antagonist	Tb PFK inh-1	RXFP1 antagonist	RXFP1 agonist	Tb PFK KinaseGlo	Tb PFK inh-2
Clc1ccc(CN2C3=NCCCN3c3ccccc32)cc1Cl	-2%	3%	13%	13µM*	-11	0%	7.6µM*	13µM*
COC(=O)C1=C(c2ccc(OC)c(OC)c2)C[C@@H]2CC[C@H]1N2C(=O)N1CCCC1	-3%	0%	10%	3%	.	0%	.	.
Cc1cc(NS(=O)(=O)c2ccc(NC(=O)Cc3ccc([N+](=O)[O-])cc3)cc2)no1	2%	-8%	6%	2.4µM*	1	2%	0.85µM*	1.5µM*
Cn1c(O)c(C(=Nc2ccccc2)SCc2ccc(Cl)cc2)c(=O)n(C)c1=O	10%	23%	-10%	0%	0	3%	.	.
O=C1OC(/C(=C\Nc2cc(Cl)ccc2O)[N+](=O)[O-])c2ccccc21 (stereo not given)	-11%	19%[15.4 µM]	-24%	?	-82*	0%	3%	-13%
CC(=O)Nc1ccc(S(=O)(=O)N2Cc3cnnn3-c3ccccc3C2C#N)cc1 (stereo not given)	.	.	6%	.	.	.	.	.
COc1ccc(C(O)C(C)NC(C)C(O)c2ccc(OC)cc2)cc1 (stereo not given)	.	26%	1%	.	-1	.	.	.
Cc1ccc(NCc2ccc(O)c3ncccc23)cc1	2%	8%	2%	?	-22	3%	18%	-11%
COc1ccc(C)cc1-n1nnnc1SCC(=O)NC(=O)NCc1ccco1	-4%	-9%	4%	11µM*	5	1%	10%	-11%
O=C(COc1ccccc1[N+](=O)[O-])Nc1cccc(S(=O)(=O)NC2=NCCCCC2)c1	-5%	-71%	-12%	?	-3	0%	?	?
O=c1[nH]c(=O)n(C2CCCCCC2)c(O)c1C=NCCCN1CCOCC1	-5%	22%	2%	1%	-6	0%	.	.
CCc1cc2c(s1)N(CC(=O)OC)C(=O)CN=C2c1ccccc1OC	0%	0%	-6%	0%	-3	0%	.	.
Cc1ccc(CC(=O)NNC(=O)c2ccncc2)cc1C	2%	?	5%	?	6	-1%	13µM*	21µM*
C=CCn1c(=O)[nH]c2cc(C(=O)N3CCN(c4ccc(C(C)=O)cc4)CC3)ccc2c1=O	0%	-21%	-23%	?	24	3%	?	?
Cn1cc(C=O)c2nccnc21	.	?	.	.	3	.	.	.
Cc1nnc(NC(=O)c2cccn(Cc3ccccc3)c2=O)s1	.	.	.	.	.	2%	.	.
CC(=O)OC1CC2(O)C3CCC4CC(O)CCC4(C)C3CCC2(C)C1C1=CC(=O)OC1 (stereo not given)	.	-65%	10%	.	-17	.	.	.
Cc1nc2ccc(NC(=O)c3ccc(Cl)s3)cc2s1	?	-13%	-19%	-4%	.	-1%	.	.
Cc1ccc(N/C=C(\C2OC(=O)c3ccccc32)[N+](=O)[O-])c(C)c1 (stereo not given)	-9%	29%[15.4 µM]	-12%	?	-3	-1%	1%	0%
CC(=NCCC(c1ccccc1)c1ccccc1)c1c(O)n(C)c(=O)n(C)c1=O	7%	-14%	7%	-3%	-22	1%	.	.
COc1cccc(/C=C/c2nc3ccccc3c(=O)n2-c2ccc(Cl)cc2)c1OC	.	.	.	.	-28	2%	.	.
C/C(C/C(C)=C1/SC(=S)NC1=O)=C1\SC(=S)NC1=O	-4%	-3%[15.4 µM]	-6%	?	-20	8%	-29%	?
Cn1c(Oc2ccccc2NCc2cc(Br)ccc2O)cc(=O)n(C)c1=O	-12%	-10%	-4%[15.4 µM]	?	-17	0%	19µM*	13µM*
COC(=O)Cn1cc(C=C2C(=O)N(C)C(=O)N(C)C2=O)c2ccccc21	-4%	0%	2%	-2%	3	27%	.	.
CC(C)N(CCc1ccncc1)C(=O)Nc1ccc(Cl)c(Cl)c1	-10%	?	-7%	?	.	2%	9%	-7%
SMILES	p53 reactivator	gsp ag	gsp antagonist	Tb PFK inh-1	RXFP1 antagonist	RXFP1 agonist	Tb PFK KinaseGlo	Tb PFK inh-2
COC(=O)NCc1ccc(Cl)c(Cl)c1	-4%	-15%	7%	21µM*	5	3%	11µM*	30µM*
O=C(COc1ccc2ccccc2c1)NNC(=O)c1cccs1	1%	-39%	-1%	?	-11	0%	-31%	?
c1ccc(CCCN2CCN(CCOC(c3ccccc3)c3ccccc3)CC2)cc1	.	.	-10%	.	.	.	.	.
O=C1CNC(c2ccccc2Cl)c2cc(Br)ccc2N1 (stereo not given)	.	-1%[15.4 µM]	16%	-4%	-27	0%	.	.
Cc1ccc(Cc2cnc(NC(=O)CN3CCOCC3)s2)cc1Cl	-14%	-38%	2%	?	-20	1%	24µM*	30µM*
CC/C(=N\NC(=O)c1ccccc1O)c1c(O)n(C2CCCCC2)c(=O)[nH]c1=O	9%	7%	-26%	0%	2	2%	.	.
OCC[n+]1c2ccccc2nc2ccc(N3CCOCC3)cc21	-14%	-2%[15.4 µM]	?	?	?	-3%	1%	-2%
Cc1cccc(CNCCc2ccccc2)n1	3%	-32%	-16%	0%	.	1%	.	.
COc1ccc(CNC(=O)C(NC(C)=O)C(C)C)cc1OC (stereo not given)	1%	2%	5%	1%	-5	0%	.	.
COc1ccc(C)cc1NC(=O)c1ccc2c(SCC(=O)O)c3c(nc2c1)CCCC3	-2%	-26%	-10%	?	2	0%	-30%	?
O=C1Nc2cc(Cl)c(Cl)cc2N(O)N1c1ccc(Cl)c(Cl)c1	-5%	-4%	1%	13µM*	13	1%	11%	-15%
N#Cc1c(F)cccc1NCc1cccs1	0%	-54%	-5%	?	1	0%	?	?
CCN(CC)c1ccc(/C=C2\C(=O)N(c3nnc(C)c(=O)[nH]3)N=C2C)cc1	-8%	-6%	-9%	?	-13	-3%	?	13µM*
